# ChEMBL document CHEMBL4513143, “CO-ADD screening of University of Natural Resources and Life (Austria) compounds”
# Potency and affinity values are given separately.
# Columns and labels:
# [1] = tested on: Klebsiella pneumoniae; details: Concentration 32 ug.mL-1; ASSAY_TEST Inhibition of Bacterial Growth; detection method Absorption (OD600); MEDIA CAMHB; plate type 384well; NBS; CORNING #3640; time 18 hr
# [2] = tested on: Candida albicans; details: 32 ug/mL
# [3] = tested on: Cryptococcus neoformans; details: Concentration 32 ug.mL-1; ASSAY_TEST Inhibition of Fungal Growth; detection method Resazurin; Absorption (OD600-OD570); plate type 384well; NBS; CORNING #3640
smiles,measurement,setting,value
[N-]=[N+]=NC[C@H]1OC(O)[C@@H](O)[C@@H]1O (stereo partly drawn),Inhibition,[1],29.69%
same,Inhibition,[2],3.08%
same,Inhibition,[3],-7.43%
